A selection: hits, their analogues and other compounds. The true share with any hit is near 2%.
NALP1 inh: NALP1 inhibition; S. cerevisiae NALP1/ASC/caspase-1 growth, X-gal OD620, 72 h; inhibition, % at 10 µM; 280,000 compounds, 0.61% hits; in the data active means inhibition mostly above about 24%, no sharp cut-off; inactive means mostly below about 32%
HGIII-sPLA2 inh: Blocks human group III sPLA2 activity; Q9NZ20; QFRET BODIPY PC-A2 liposome hydrolysis, fluorescence; inhibition, % at 12.2 µM; 370,000 compounds, 0.56% hits; AID 743126;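 active means inhibition above mean plus 3 SD of compounds lying within the high and low control bounds, cut at about 19% in these data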;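 further: 0% = median of test compound wells and 100% = no enzyme DMSO wells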
Target sequence (Q9NZ20 whole entry, looked up): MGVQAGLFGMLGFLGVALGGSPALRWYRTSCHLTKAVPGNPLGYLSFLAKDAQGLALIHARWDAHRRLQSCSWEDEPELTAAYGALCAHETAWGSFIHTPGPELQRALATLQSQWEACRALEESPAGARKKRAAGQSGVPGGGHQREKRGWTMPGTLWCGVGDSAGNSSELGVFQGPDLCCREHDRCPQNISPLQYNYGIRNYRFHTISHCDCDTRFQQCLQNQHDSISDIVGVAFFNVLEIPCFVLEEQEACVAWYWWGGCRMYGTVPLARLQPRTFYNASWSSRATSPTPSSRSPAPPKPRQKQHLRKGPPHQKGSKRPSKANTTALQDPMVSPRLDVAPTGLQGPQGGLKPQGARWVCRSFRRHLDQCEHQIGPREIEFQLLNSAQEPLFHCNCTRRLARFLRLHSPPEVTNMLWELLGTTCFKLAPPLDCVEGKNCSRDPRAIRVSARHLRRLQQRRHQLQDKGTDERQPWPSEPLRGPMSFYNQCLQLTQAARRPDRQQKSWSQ
Fh CTSL1 inh: cathepsin L1 inhibition, PFM18AAP counter-screen | recombinant F. hepatica cathepsin L1, Z-Leu-Arg-MCA fluorescence | 300,000 compounds, 0.49% hits | inhibition, % at 5.96 µM;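 active means inhibition above the mean of all tested compounds plus 3 SD, set per screening campaign, cut at about 17% in these data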;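 further: 0% = plate median of test compound wells and 100% = 1 µM Z-Phe-Ala-diazomethylketone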
APOBEC3G inh: inhibitors of human APOBEC3G DNA deaminase | 330,000 compounds, 0.28% hits | Q9HC16 | recombinant A3G, ssDNA deamination FAM/TAMRA fluorescence | inhibition, % at 20 µM;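 active means inhibition of at least 40% at 20 µM, with no more than 30% in the related APOBEC3A deaminase screen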;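 further: plate controls were DMSO wells with A3G for no effect and wells lacking A3G enzyme for full effect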
APOBEC3A inh: human APOBEC3A DNA deaminase inhibition; recombinant A3A, FAM/TAMRA ssDNA deamination fluorescence; inhibition, % at 20 µM; 330,000 compounds, 0.41% hits;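 active means at least 40% inhibition at 20 µM here, with at most 30% in a related deaminase screen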;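 further: plate controls were A3A with DMSO for no effect and wells lacking A3A enzyme for full effect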
A3A conf: APOBEC3A (human) deaminase inhibition, confirmed; shares compounds with APOBEC3A inh; recombinant A3A, ssDNA deaminase UDG fluorescence assay; inhibition, % at 20 µM; 1,400 compounds, 63% hits;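 active means inhibition reaching a set limit, 80% of the first screen's cutoff, at 20 µM in any replicate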;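 further: plate controls were DMSO wells with A3A for no effect and wells lacking A3A enzyme for full effect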
UDG A3A counter: counter-screen for APOBEC3A inhibitors: UDG | shares compounds with APOBEC3A inh | UDG counterscreen, FAM/TAMRA uracil oligo fluorescence | inhibition, % at 20 µM | 1,000 tested, under 10 active | AID 504714; call rule not given here
* marks the source's active call; other numbers are inactive results; . = no result shown.

SMILES | NALP1 inh | HGIII-sPLA2 inh | Fh CTSL1 inh | APOBEC3G inh | APOBEC3A inh | A3A conf | UDG A3A counter
CC1(C)CC(N2CCOCC2)=CC(=[N+]2CCOCC2)C1 | -4 | 3 | 0 | 25 | 66* | 69* | 1
CN1[C@H](Cc2ccccc2)COc2cccc(N3CCCC3)c2S1(=O)=O | . | 2 | . | . | . | . | .
CCSCCNC(=O)c1cc(-n2cnnc2)ccc1Cl | 16 | 8 | -1 | 25 | 60* | 60* | 2
COc1ccc(NC(C)=[N+](C)CCNS(=O)(=O)c2ccc(Cl)cc2)cc1 | 0 | 9 | 2 | 14 | 46* | 29 | .
CCN1/C(=C/c2ccc3cccc(C)c3[n+]2CC)Sc2ccccc21 | 34* | 2 | -2 | 24 | 70* | 85* | 5
CCC[C@@H](/C=C/C(=O)OC(C)(C)C)Sc1ccccc1OC | . | 1 | . | . | . | . | .
CN(CCc1ccccc1)C(=O)c1ccc2c(c1)ncn2C1CCCCC1 | . | -1 | . | . | . | . | .
O=C(CSc1nnc(-c2ccccc2)n1-c1ccccc1)Nc1cccc2ccccc12 | . | 3 | . | . | . | . | .
COc1ccc(NC(=O)COC(=O)CCSc2ccccc2)cc1 | . | 8 | . | 3 | 0 | . | .
Cc1cc(/C=C2\SC(=O)N(C)C2=O)c(C)n1-c1ccc(S(N)(=O)=O)cc1 | -3 | -2 | 2 | 16 | 50* | 63* | -1
CCCOc1ccc(-c2cc(C(C)=O)c3n(c2=O)CCC3)cc1 | . | 11 | . | . | . | . | .
CCOC(=O)[C@]12CCCC=C1N(CCCOC)C(=O)[C@@H]2CC(=O)NCc1cccc(C(F)(F)F)c1 | . | 5 | . | . | . | . | .
COc1ccc(C(=O)NCC2CCN(C(=O)C(=O)c3cccs3)CC2)cc1 | . | 15 | . | . | . | . | .
Cc1n(-c2ccccc2)c2ccc(Cl)cc2[n+]1CCO | -4 | 3 | -3 | 16 | 50* | 75* | -2
COc1ccc(NC(=O)c2ccc(OCC3CCCO3)cc2)cc1OC (centres undefined) | . | 6 | . | 16 | 50* | 36* | 0
COc1ccc2cc(C)c3nnc(SCC(=O)Nc4cc(OC)c(OC)cc4C(=O)O)n3c2c1 | -9 | 0 | -4 | -1 | 99* | 0 | 0
CN(C)c1ccc(N=Nc2ccc(C(=O)O)cc2)cc1 | 29 | 1 | 0 | 25 | 64* | 54* | 1
CCCCCCCC[n+]1cccc2c3ccccc3ccc21 | 11 | 0 | 2 | 20 | 57* | 75* | 4
Cc1ccc(C)c(OCCC(=O)OCC(=O)N2c3ccccc3NC(=O)C2(C)C)c1 | . | -7 | . | 20 | 52* | 56* | 3
c1ccc2c(c1)nc(N1CCCCCC1)c1ccccc12 | -7 | 6 | -1 | 12 | 67* | 67* | -2
CCN1C(=NCCOC)N[C@@H](c2ccccc2)[C@H](C(=O)OC)[C@H]1C | . | 11 | . | 9 | 46* | 75* | 1
Cc1ccc(-c2nc(C=Nc3ccccc3)c(O)o2)cc1 | 13 | -2 | 2 | -1 | 0 | . | .
CC(C)Oc1ccc(OCCSc2nc3ccccc3n2CC(=O)O)cc1 | 6 | -3 | -1 | 7 | 70* | 24 | .
CCOC(=O)CNC(=O)c1ccc(Br)s1 | . | 10 | 1 | -3 | -1 | . | .
COC(=O)[C@H](CC(C)C)N(CCCc1cn(CC2CCCCC2)nn1)S(=O)(=O)c1ccccc1Br | . | -19 | . | . | . | . | .
SMILES | NALP1 inh | HGIII-sPLA2 inh | Fh CTSL1 inh | APOBEC3G inh | APOBEC3A inh | A3A conf | UDG A3A counter
CC(=O)Nc1nnc(SCC(=O)NCC2CCCO2)s1 (centres undefined) | 15 | 6 | 0 | 10 | 41* | 40* | 5
COc1ccc(NC(=O)CN(C)C(=O)c2cccc(S(=O)(=O)N3CCN(C)CC3)c2)cc1 | . | 2 | 0 | 7 | 55* | 16 | .
CCc1noc(C)c1C(=O)NNC(=O)c1cc(OC)c(OC)c(OC)c1 | . | 1 | -5 | 9 | 62* | 54* | -1
CCCC[n+]1c(C)sc2cc(OC)ccc21 | 1 | -3 | -2 | 18 | 65* | 66* | -2
O=C1ON=C(c2ccccc2[N+](=O)[O-])/C1=C/c1cccc([N+](=O)[O-])c1O | . | 1 | . | 17 | 57* | 83* | -1
CC[n+]1c(/C=C/c2ccc(OC(C)=O)c(OC)c2)ccc2ccccc21 | 24 | 2 | . | 20 | 53* | 58* | .
Cn1nc(C(F)(F)F)c2cc(C(=O)O)sc21 | 15 | 1 | -4 | -3 | -2 | . | .
CC(c1ccccc1)C1OCC(C[N+]2(C)CCCCC2)O1 (centres undefined) | -5 | 3 | -4 | 15 | 68* | 66* | 0
C[N+]1(CC2COC3(CCCCC3)O2)CCCCC1 (centres undefined) | . | 14 | -4 | 25 | 68* | 74* | -3
CC(COc1cccc(F)c1)CN1CCC(C(O)(c2ccccc2)c2ccccc2)CC1 (centres undefined) | . | -15 | . | . | . | . | .
CSc1cccc(N2CC(C(=O)Nc3cccc(S(=O)(=O)N4CCCC4)c3)CC2=O)c1 (centres undefined) | . | -2 | -1 | 15 | 56* | 14 | .
C=CCN(Cc1ccccc1)C(C#CC(=C)C)Cc1ccccc1 (centres undefined) | . | 9 | . | . | . | . | .
O=C(c1ccc(Cl)cc1)C1CCN(c2ncnc3sccc23)CC1 | . | -1 | . | . | . | . | .
C=CCN1C(=O)[C@@H]2Cc3c([nH]c4ccccc34)C(c3cc(OC)c(OC)c(OC)c3)N2C1=S (some centres undefined) | -71 | -19 | 14 | -15 | -6 | . | .
O=C(c1ccoc1)N1CCN(c2cc(-c3ccco3)nc3cc(-c4ccco4)nn23)CC1 | . | 0 | . | . | . | . | .
O=C1C=C(N2CCOCC2)CO1 | . | 5 | 0 | -1 | -1 | . | .
CCCN(CC(=O)Nc1cc(Cl)ccc1Cl)C(=O)/C=C/c1ccco1 | 33 | -6 | 8 | -3 | 77* | 1 | -2
COc1ccc(N(Cc2cc3cc(C)ccc3[nH]c2=O)C(C)=O)cc1 | 0 | -5 | 4 | -4 | 47* | -3 | 0
Cc1nn(S(=O)(=O)c2cccc([N+](=O)[O-])c2)c(C)c1Br | 7 | 6 | -1 | -7 | -1 | . | .
Nc1ccc(-c2ccc(N)c(C(=O)O)c2)cc1C(=O)O | . | 7 | 4 | 12 | 48* | 37* | 1
Cc1ccc(C(=O)O)cc1-c1ccc(C=C2C(=O)c3ccccc3C2=O)o1 | -15 | 2 | 0 | 12 | 44* | 35* | -2

Bioassay records as filed in PubChem.
